Here are results for two sequences from publication PMC11006913.

Holding throughout (test): PBM; 200 nM protein, PBS
What all share (conditions): dsDNA, one strand shown

Assay [1] concerns the target CRX (Homo sapiens, UniProt O43186 26-111).
Assay [2] addresses HOXB9 (Homo sapiens, UniProt P17482 171-250, T197M).
Assay [3] concerns the target T1, SIX6 (Homo sapiens, UniProt O95475 114-200, L167I).
T1 sequence: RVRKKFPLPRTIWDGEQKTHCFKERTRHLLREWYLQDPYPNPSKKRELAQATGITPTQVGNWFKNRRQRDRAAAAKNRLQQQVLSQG

Assay [4] deals with T2, SIX6 (Homo sapiens, UniProt O95475 114-200, L143V).
T2 sequence: T1 sequence with L30V, I54L

Assay [5] concerns the target ALX4 (Homo sapiens, UniProt Q9H161 200-286).
The target in assay [6] is T3, SIX6 (Homo sapiens, UniProt O95475 114-200, H141N).
T3 sequence: T1 sequence with H28N, I54L

Assay [7] addresses T4, SIX6 (Homo sapiens, UniProt O95475 114-200, T165P).
T4 sequence: T1 sequence with T52P, I54L

The target of assay [8] is T5, SIX6 (Homo sapiens, UniProt O95475 114-200, L167M).
T5 sequence: T1 sequence with I54M

The target in assay [9] is T6, SIX6 (Homo sapiens, UniProt O95475 114-200, L143M).
T6 sequence: T1 sequence with L30M, I54L

Assay [10] has as its target T7, SIX6 (Homo sapiens, UniProt O95475 114-200, L143I).
T7 sequence: T1 sequence with L30I, I54L

Assay [11] concerns the target ALX4 (Homo sapiens, UniProt Q9H161 200-286, Q225E).
For assay [12], the target named is T8, SIX6 (Homo sapiens, UniProt O95475 114-200, T165G).
T8 sequence: T1 sequence with T52G, I54L

The target in assay [13] is HOXA2 (Homo sapiens, UniProt O43364 129-215, R185T).
Assay [14] deals with HOXB9 (Homo sapiens, UniProt P17482 171-250).
Assay [15] addresses T9, SIX6 (Homo sapiens, UniProt O95475 114-200, T139Q).
T9 sequence: T1 sequence with T26Q, I54L

The target in assay [16] is CRX (Homo sapiens, UniProt O43186 26-111, E42D).
Assay [17] has as its target T10, SIX6 (Homo sapiens, UniProt O95475 114-200, T165A).
T10 sequence: T1 sequence with T52A, I54L

Assay [18] concerns the target HOXA2 (Homo sapiens, UniProt O43364 129-215, R185K).
The target of assay [19] is T11, SIX6 (Homo sapiens, UniProt O95475 114-200, L167V).
T11 sequence: T1 sequence with I54V

The target of assay [20] is T12, SIX6 (Homo sapiens, UniProt O95475 114-200).
T12 sequence: T1 sequence with I54L

Assay [21] has as its target T13, SIX6 (Homo sapiens, UniProt O95475 114-200, T165I).
T13 sequence: T1 sequence with T52I, I54L

In assay [22] the target is HOXB9 (Homo sapiens, UniProt P17482 171-250, R186Q).
Assay [23] concerns the target HOXA2 (Homo sapiens, UniProt O43364 129-215, Y150S).
For assay [24], the target named is CRX (Homo sapiens, UniProt O43186 26-111, R41L).
Assay [25] concerns the target HOXA2 (Homo sapiens, UniProt O43364 129-215).

Numbering of substitutions follows the chain as printed.

Chain of CRX (Homo sapiens, UniProt O43186 26-111, R41L) (O43186 26-111 R41L): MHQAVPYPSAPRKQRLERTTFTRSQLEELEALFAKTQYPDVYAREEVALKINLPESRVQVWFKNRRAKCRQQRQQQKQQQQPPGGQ
Chain of CRX (Homo sapiens, UniProt O43186 26-111) (O43186 26-111): as the sequence (O43186 26-111 R41L) above, with L16R counted along it
Chain of CRX (Homo sapiens, UniProt O43186 26-111, E42D) (O43186 26-111 E42D): as the sequence (O43186 26-111 R41L) above, with L16R, E17D counted along it
Chain of ALX4 (Homo sapiens, UniProt Q9H161 200-286, Q225E) (Q9H161 200-286 Q225E): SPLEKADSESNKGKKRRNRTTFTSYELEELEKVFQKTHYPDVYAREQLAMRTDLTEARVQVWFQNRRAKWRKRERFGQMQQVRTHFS
Chain of HOXA2 (Homo sapiens, UniProt O43364 129-215, R185K) (O43364 129-215 R185K): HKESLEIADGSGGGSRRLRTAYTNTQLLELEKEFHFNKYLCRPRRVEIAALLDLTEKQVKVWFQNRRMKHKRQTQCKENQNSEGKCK
Chain of ALX4 (Homo sapiens, UniProt Q9H161 200-286) (Q9H161 200-286): as the sequence (Q9H161 200-286 Q225E) above, with E26Q counted along it
Chain of HOXA2 (Homo sapiens, UniProt O43364 129-215, Y150S) (O43364 129-215 Y150S): as the sequence (O43364 129-215 R185K) above, with Y22S, K57R counted along it
Chain of HOXB9 (Homo sapiens, UniProt P17482 171-250, T197M) (P17482 171-250 T197M): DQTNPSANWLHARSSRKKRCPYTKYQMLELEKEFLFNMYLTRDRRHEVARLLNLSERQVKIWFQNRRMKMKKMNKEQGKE
Chain of HOXA2 (Homo sapiens, UniProt O43364 129-215) (O43364 129-215): as the sequence (O43364 129-215 R185K) above, with K57R counted along it
Chain of HOXB9 (Homo sapiens, UniProt P17482 171-250) (P17482 171-250): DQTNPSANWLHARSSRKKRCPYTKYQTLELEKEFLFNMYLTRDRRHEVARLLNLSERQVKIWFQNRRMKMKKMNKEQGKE
Chain of HOXA2 (Homo sapiens, UniProt O43364 129-215, R185T) (O43364 129-215 R185T): as the sequence (O43364 129-215 R185K) above, with K57T counted along it
Chain of HOXB9 (Homo sapiens, UniProt P17482 171-250, R186Q) (P17482 171-250 R186Q): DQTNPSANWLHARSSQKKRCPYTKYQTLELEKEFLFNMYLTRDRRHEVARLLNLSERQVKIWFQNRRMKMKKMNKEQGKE

Take GGGGCCCC: the binding signal with CRX [1] was 8.9 upbm affinity estimate (log intensity, higher = more binding, comparable within an allelic series); in the assay with HOXB9 [2], 8.67 upbm affinity estimate (log intensity, higher = more binding, comparable within an allelic series); with SIX6 [3] it was 9.09 upbm affinity estimate (log intensity, higher = more binding, comparable within an allelic series); with SIX6 [4], 8.85 upbm affinity estimate (log intensity, higher = more binding, comparable within an allelic series); in the assay with ALX4 [5] it was 8.29 upbm affinity estimate (log intensity, higher = more binding, comparable within an allelic series); with SIX6 [6] it was 9 upbm affinity estimate (log intensity, higher = more binding, comparable within an allelic series). The binding signal is 8.87 upbm affinity estimate (log intensity, higher = more binding, comparable within an allelic series) in the assay with SIX6 [7]; 8.88 upbm affinity estimate (log intensity, higher = more binding, comparable within an allelic series) with SIX6 [8]; 8.91 upbm affinity estimate (log intensity, higher = more binding, comparable within an allelic series) with SIX6 [9]; 8.93 upbm affinity estimate (log intensity, higher = more binding, comparable within an allelic series) with SIX6 [10]; 8.44 upbm affinity estimate (log intensity, higher = more binding, comparable within an allelic series) with ALX4 [11]; 8.95 upbm affinity estimate (log intensity, higher = more binding, comparable within an allelic series) with SIX6 [12]. Further, the binding signal with HOXA2 [13] was 7.49 upbm affinity estimate (log intensity, higher = more binding, comparable within an allelic series); with HOXB9 [14], 8.5 upbm affinity estimate (log intensity, higher = more binding, comparable within an allelic series); with SIX6 [15], 9.06 upbm affinity estimate (log intensity, higher = more binding, comparable within an allelic series); with CRX [16] it was 8.69 upbm affinity estimate (log intensity, higher = more binding, comparable within an allelic series); with SIX6 [17] it was 9.03 upbm affinity estimate (log intensity, higher = more binding, comparable within an allelic series); with HOXA2 [18], 10.2 upbm affinity estimate (log intensity, higher = more binding, comparable within an allelic series). The binding signal in the assay with SIX6 [19] was 8.99 upbm affinity estimate (log intensity, higher = more binding, comparable within an allelic series); with SIX6 [20], 8.93 upbm affinity estimate (log intensity, higher = more binding, comparable within an allelic series); with SIX6 [21], 8.97 upbm affinity estimate (log intensity, higher = more binding, comparable within an allelic series); with HOXB9 [22] it was 8.63 upbm affinity estimate (log intensity, higher = more binding, comparable within an allelic series); in the assay with HOXA2 [23], 10.5 upbm affinity estimate (log intensity, higher = more binding, comparable within an allelic series); with CRX [24], 8.38 upbm affinity estimate (log intensity, higher = more binding, comparable within an allelic series). The binding signal with HOXA2 [25] was 7.38 upbm affinity estimate (log intensity, higher = more binding, comparable within an allelic series).
On to CCGTCGCC, for which the binding signal in the assay with CRX [1] was 8.18 upbm affinity estimate (log intensity, higher = more binding, comparable within an allelic series); with SIX6 [3] it was 8.85 upbm affinity estimate (log intensity, higher = more binding, comparable within an allelic series); with SIX6 [4], 8.91 upbm affinity estimate (log intensity, higher = more binding, comparable within an allelic series); with SIX6 [6] it was 8.81 upbm affinity estimate (log intensity, higher = more binding, comparable within an allelic series); with SIX6 [7] it was 9.06 upbm affinity estimate (log intensity, higher = more binding, comparable within an allelic series); with SIX6 [8], 8.97 upbm affinity estimate (log intensity, higher = more binding, comparable within an allelic series). Besides, the binding signal with SIX6 [9] was 8.82 upbm affinity estimate (log intensity, higher = more binding, comparable within an allelic series); with SIX6 [10], 8.94 upbm affinity estimate (log intensity, higher = more binding, comparable within an allelic series); in the assay with SIX6 [12], 8.89 upbm affinity estimate (log intensity, higher = more binding, comparable within an allelic series); with SIX6 [15], 9.02 upbm affinity estimate (log intensity, higher = more binding, comparable within an allelic series); with CRX [16], 8.26 upbm affinity estimate (log intensity, higher = more binding, comparable within an allelic series); in the assay with SIX6 [17], 8.74 upbm affinity estimate (log intensity, higher = more binding, comparable within an allelic series). For the same sequence, the binding signal is 8.83 upbm affinity estimate (log intensity, higher = more binding, comparable within an allelic series) with SIX6 [19]; 8.87 upbm affinity estimate (log intensity, higher = more binding, comparable within an allelic series) in the assay with SIX6 [20]; 8.79 upbm affinity estimate (log intensity, higher = more binding, comparable within an allelic series) with SIX6 [21]; 8.24 upbm affinity estimate (log intensity, higher = more binding, comparable within an allelic series) in the assay with CRX [24].
